Test results published in PubChem BioAssay (EPA / NIEHS).
Active and inactive are the calls of the source. The calls were made as follows: active = hit-call score of the fitted dose curve at least 0.9, where 1 is the maximum; inactive = score below 0.9.

Tests used:
[1] = ATG_CRE_CIS: Attagene CIS-FACTORIAL HepG2 Assay for human cAMP Responsive Element (CRE) binding protein 3 (AID 2282926); conditions: HepG2 CRE cis-reporter, Attagene multiplexed mRNA; actives raise or lower the signal
Outline: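 Transfected HepG2 were treated for 24 hours, then RNA was extracted and reporter cDNA amplified with sequence-specific primers. Labelled fragments were separated by capillary electrophoresis, and the CRE signal was fitted bidirectionally with DMSO as baseline.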

[2] = biological target: CCAAT/enhancer-binding protein beta (Homo sapiens) (UniProt P17676); experiment: ATG_C_EBP_CIS: Attagene CIS-FACTORIAL HepG2 Assay for human CCAAT/Enhancer Binding Protein (C/EBP) beta (AID 2282927); conditions: HepG2 Attagene cis-factorial transcription factor reporter; actives raise or lower the signal
Outline: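 Endogenous C/EBPb-driven reporter transcripts measured in transfected human HepG2 cells at 24 h via RT-PCR and capillary electrophoresis of labelled fragments. Activity fitted in both directions relative to DMSO baseline.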

[3] = ATG_DR4_LXR_CIS: Attagene CIS-FACTORIAL HepG2 Assay for human Liver X Receptor (LXR), DR4 submotif (AID 2282929); conditions: HepG2 Attagene DR4 cis-reporter, mRNA transcription; AC50: actives raise or lower the signal unless noted; outcome: actives raise or lower the signal unless noted
Outline: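 Transiently transfected HepG2 liver cells; cis-regulated reporters; 24 h dosing. RT-PCR plus CE read-out of reporter mRNA. DMSO baseline, bidirectional curve fitting.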

[4] = biological target: Aryl hydrocarbon receptor (Homo sapiens) (UniProt P35869); experiment: ATG_Ahr_CIS: Attagene CIS-FACTORIAL HepG2 Assay for human Aryl Hydrocarbon Receptor (Ahr) (AID 2282930); conditions: HepG2 AhR cis-factorial reporter transcription; actives raise or lower the signal
Outline: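 Reporter mRNA levels, quantified by RT-PCR and fluorescent capillary electrophoresis, reflect endogenous AhR transcriptional activity in HepG2 cells carrying transfected cis-promoter reporter constructs. Readout at 24 h post-dose; gain or loss fitted against DMSO baseline.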

[5] = ATG_AP_1_CIS: Attagene CIS-FACTORIAL HepG2 Assay for human Activator Protein 1 (AP-1) (AID 2282931); conditions: HepG2 Attagene cis-factorial AP-1 reporter mRNA; actives raise or lower the signal
Outline: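 We transfected HepG2 cells transiently with a set of cis-regulated reporter transcription units, dosed them for 24 h, and quantified reporter mRNA via RT-PCR and capillary electrophoresis, scoring gain or loss of signal relative to DMSO.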

[6] = ATG_BRE_CIS: Attagene CIS-FACTORIAL HepG2 Assay for human Bone Morphogenetic Protein (BMP) Response Element (BRE) (AID 2282933); conditions: HepG2 BMP response element reporter, Attagene transcription factor profiling; actives raise or lower the signal
Outline: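 Multiplexed cis-reporter assay, HepG2, 24 h exposure. mRNA from reporter units quantified via RT-PCR/CE; DMSO baseline; bidirectional curve fit.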

[7] = biological target: Retinoic acid receptor alpha (Homo sapiens) (UniProt P10276); experiment: ATG_DR5_RAR_CIS: Attagene CIS-FACTORIAL HepG2 Assay for human Retinoic Acid Receptor Alpha (RARE), DR5 submotif (AID 2282934); conditions: HepG2 Attagene cis-factorial RARE DR5 reporter, mRNA; actives raise or lower the signal;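 as to AC50: reporter responds to endogenous RAR alpha beta and gamma in HepG2 not RARA alone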
Outline: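 Reporter transcripts from a DR5-regulated unit, measured via RT-PCR plus capillary electrophoresis, reflect endogenous RAR activity in transiently transfected human HepG2 liver cells. Exposure lasted 24 h; gain or loss of signal scored against DMSO.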

[8] = biological target: Transcription factor E2F1 (Homo sapiens) (UniProt Q01094); experiment: ATG_E2F_CIS: Attagene CIS-FACTORIAL HepG2 Assay for human E2F Transcription Factor 1 (AID 2282935); conditions: HepG2 Attagene cis-reporter, E2F reporter RNA transcripts; actives raise or lower the signal
Outline: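 Total RNA from 24 h-treated, reporter-transfected HepG2 cells undergoes DNase I treatment, oligo(dT) reverse transcription, PCR and 6-FAM primer extension before capillary electrophoresis.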

[9] = ATG_E_Box_CIS: Attagene CIS-FACTORIAL HepG2 Assay for human Enhancer Box (E-box) (AID 2282936); conditions: HepG2 E-box cis-reporter transcription, actives raise or lower the signal
Outline: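 DMSO served as negative control and baseline for bidirectional fitting. Human hepatoma HepG2 cells, transiently transfected with cis-reporter constructs, were dosed 24 h; reporter mRNA read by RT-PCR and capillary electrophoresis.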

[10] = ATG_M_61_CIS: Attagene CIS-FACTORIAL HepG2 Assay for M61 Transcription Factor (Internal Marker) (AID 2282937); conditions: HepG2 Attagene CIS-FACTORIAL M61 internal marker reporter; actives raise or lower the signal
Outline: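 Multiplexed reporter mRNA assay, HepG2 human hepatoma cells, 24 h treatment. Signal: FAM-labelled, HpaI-digested RT-PCR fragments by CE. Fit: bidirectional, baseline DMSO.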

[11] = ATG_AP_2_CIS: Attagene CIS-FACTORIAL HepG2 Assay for human Activator Protein 2 (AP-2) (AID 2282932); conditions: HepG2 AP-2 cis-reporter, Attagene transcription factor profiling; AC50: actives raise or lower the signal unless noted; outcome: actives raise or lower the signal unless noted
Outline: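 Step one: transient transfection of HepG2 with reporter transcription units. Step two: 24 h chemical exposure. Step three: RNA extraction, RT-PCR, labelled fragment analysis by capillary electrophoresis; DMSO serves as baseline.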

[12] = ATG_CMV_CIS: Attagene CIS-FACTORIAL HepG2 Assay for human CMV (Internal Marker) (AID 2282928); conditions: HepG2 CMV promoter reporter, transcription factor profiling; actives raise or lower the signal;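 also: endpoint acts as a background internal control marker rather than a target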
Outline: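 CMV internal-marker background readout in transiently transfected HepG2 cells bearing cis-regulated reporter units. Reporter mRNA is measured 24 h after dosing by RT-PCR and capillary electrophoresis, with bidirectional fitting against DMSO.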

Measured: AC50

Chain of CCAAT/enhancer-binding protein beta (Homo sapiens) (P17676 whole entry, looked up, the tested form may be a part): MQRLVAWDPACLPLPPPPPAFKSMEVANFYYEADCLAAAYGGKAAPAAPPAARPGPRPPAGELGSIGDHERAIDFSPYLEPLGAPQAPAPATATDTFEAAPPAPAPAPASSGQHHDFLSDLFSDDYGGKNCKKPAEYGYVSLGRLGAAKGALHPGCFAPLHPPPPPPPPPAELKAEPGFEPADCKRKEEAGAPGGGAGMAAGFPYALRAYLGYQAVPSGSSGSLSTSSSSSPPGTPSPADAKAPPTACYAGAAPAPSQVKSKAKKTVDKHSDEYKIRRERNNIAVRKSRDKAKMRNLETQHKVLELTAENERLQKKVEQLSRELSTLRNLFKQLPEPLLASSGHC
Chain of Retinoic acid receptor alpha (Homo sapiens) (P10276 whole entry, looked up): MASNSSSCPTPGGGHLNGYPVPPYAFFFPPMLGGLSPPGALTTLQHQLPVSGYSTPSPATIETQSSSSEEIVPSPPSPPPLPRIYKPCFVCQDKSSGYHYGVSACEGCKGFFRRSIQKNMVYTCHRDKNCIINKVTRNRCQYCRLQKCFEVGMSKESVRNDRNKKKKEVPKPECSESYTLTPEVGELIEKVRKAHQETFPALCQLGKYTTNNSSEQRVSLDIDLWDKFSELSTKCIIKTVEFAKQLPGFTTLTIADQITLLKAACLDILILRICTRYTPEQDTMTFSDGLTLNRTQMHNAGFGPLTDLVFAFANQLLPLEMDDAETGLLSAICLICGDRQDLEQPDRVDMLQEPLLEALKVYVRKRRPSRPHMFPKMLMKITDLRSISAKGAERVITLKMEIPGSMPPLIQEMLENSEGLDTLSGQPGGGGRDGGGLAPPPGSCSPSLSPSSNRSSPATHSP
Chain of Transcription factor E2F1 (Homo sapiens) (Q01094 whole entry, looked up): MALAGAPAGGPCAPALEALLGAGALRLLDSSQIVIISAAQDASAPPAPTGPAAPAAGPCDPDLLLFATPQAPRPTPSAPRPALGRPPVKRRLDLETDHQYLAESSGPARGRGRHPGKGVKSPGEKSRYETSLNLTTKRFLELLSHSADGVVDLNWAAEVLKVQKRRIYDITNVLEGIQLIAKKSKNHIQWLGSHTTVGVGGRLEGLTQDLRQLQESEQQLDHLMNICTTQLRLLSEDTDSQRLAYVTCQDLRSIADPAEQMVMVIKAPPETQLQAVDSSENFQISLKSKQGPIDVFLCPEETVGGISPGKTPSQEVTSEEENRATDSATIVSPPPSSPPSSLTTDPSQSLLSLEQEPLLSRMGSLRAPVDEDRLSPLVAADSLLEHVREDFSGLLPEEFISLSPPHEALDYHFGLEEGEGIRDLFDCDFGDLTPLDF
Chain of Aryl hydrocarbon receptor (Homo sapiens) (P35869 whole entry, looked up): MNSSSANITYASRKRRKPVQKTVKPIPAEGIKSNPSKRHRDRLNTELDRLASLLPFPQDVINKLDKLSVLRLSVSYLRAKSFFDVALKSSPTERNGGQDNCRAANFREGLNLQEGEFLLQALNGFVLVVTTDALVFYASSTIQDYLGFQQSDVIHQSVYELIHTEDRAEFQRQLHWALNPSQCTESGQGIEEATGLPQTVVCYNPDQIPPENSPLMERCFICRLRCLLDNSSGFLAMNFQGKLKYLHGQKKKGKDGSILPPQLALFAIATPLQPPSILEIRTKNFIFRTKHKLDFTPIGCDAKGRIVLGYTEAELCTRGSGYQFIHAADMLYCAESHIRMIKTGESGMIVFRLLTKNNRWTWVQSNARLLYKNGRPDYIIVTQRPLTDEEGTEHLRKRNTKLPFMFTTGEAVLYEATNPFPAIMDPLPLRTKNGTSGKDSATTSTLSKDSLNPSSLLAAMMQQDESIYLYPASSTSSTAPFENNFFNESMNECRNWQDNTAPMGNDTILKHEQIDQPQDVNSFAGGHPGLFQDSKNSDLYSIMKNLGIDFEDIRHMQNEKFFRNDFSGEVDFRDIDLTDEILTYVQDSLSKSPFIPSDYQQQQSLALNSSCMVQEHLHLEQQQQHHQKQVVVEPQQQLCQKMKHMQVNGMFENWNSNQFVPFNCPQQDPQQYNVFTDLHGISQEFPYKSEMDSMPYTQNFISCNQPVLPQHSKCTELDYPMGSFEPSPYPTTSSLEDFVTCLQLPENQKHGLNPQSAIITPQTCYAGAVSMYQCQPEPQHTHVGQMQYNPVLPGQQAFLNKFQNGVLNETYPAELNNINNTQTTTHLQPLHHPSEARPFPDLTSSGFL

O=C1c2ccc(O)c(O)c2C(=O)c2c(O)ccc(O)c21
active: [4] 0.0722 µM | [5] 50 µM | [9] 6.45 µM
not listed: [11] | [12]
inactive: all other assays above

CCCCN(C)C
not listed: [12]
inactive: all other assays above

CCCCCCc1ccc(N)cc1
active: [4] 45.5 µM
not listed: [12]
inactive: all other assays above

CCOC=O
not listed: [12]
inactive: all other assays above

O=c1cc(-c2ccccc2)oc2ccc3ccccc3c12
not listed: [4] | [7] | [11]
inactive: all other assays above

Cc1ccc(N=Nc2c(O)ccc3ccccc23)c(C)c1
active: [4] 0.36 µM | [5] 5.87 µM
not listed: [12]
inactive: all other assays above

Brc1cc(Br)c(Oc2c(Br)cc(Br)c(Br)c2Br)cc1Br
not listed: [5] | [11]
inactive: all other assays above

CCOC(C)=O
not listed: [4] | [5] | [11]
inactive: all other assays above

O=C(O)c1cccc(C(=O)O)n1
not listed: [12]
inactive: all other assays above

O=C(C=C(O)C(F)(F)F)C(F)(F)F
not listed: [5]
inactive: all other assays above

CCOC(=O)c1nc(C(Cl)(Cl)Cl)n(-c2ccc(Cl)cc2Cl)n1
active: [3] 48.5 µM | [5] 57.8 µM | [11] 25.3 µM | [8] 181 µM
not listed: [12]
inactive: all other assays above

Oc1ccc(Cc2ccccc2O)cc1
not listed: [12]
inactive: all other assays above

CCCCCCOC(=O)c1ccc(O)cc1
active: [1] 44.2 µM | [12] 51 µM | [3] 41.8 µM | [11] 54.9 µM | [9] 51.6 µM
not listed: [5]
inactive: all other assays above

C=CC(=C)CC/C=C(\C)CCC=C(C)C
not listed: [1] | [7] | [11]
inactive: all other assays above

CC(C)(C)c1ccc(CCC=O)cc1
active: [7] 72.3 µM
not listed: [1] | [12]
inactive: all other assays above

COC(=O)C(F)(F)C(F)(F)C(F)(F)F
not listed: [1]
inactive: all other assays above

COc1cccc(O)c1
not listed: [1] | [11]
inactive: all other assays above
